# Experimental data published in PubChem BioAssay (Tox21).
# Inconclusive results are not listed. Entries that show only a call come without a potency. Active and inactive are the calls of the source. Calls come from the whole dose curve; as a rule, active = well fitted cell-killing curve with a large enough effect in the repeat runs; inconclusive = weak or mixed curves; inactive = flat fitted curve, though single readings scatter.
# Test: qHTS RealTime-Glo MT Cell Viability Assay in HepG2 cells - 8 hour (AID 1224873); note: nearly all actives have a fitted effect of over 55% in size
# Conditions: RealTime-Glo luminescence; series mostly up to 76.8 µM; viability change, negative = cytotoxic: at the top concentration
# Procedure, shortened: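 HepG2 cells (600/well) mixed with RealTime-Glo MT reagent, settled 5 h at 37 C/5% CO2 before compound addition. Nonlytic NanoLuc luminescence from viable-cell prosubstrate reduction read repeatedly during 40 h treatment at 37 C.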
SMILES,Potency,"viability change, negative = cytotoxic"
CC1=C(/C=C/C(C)=C/C=C/C(C)=C/CO)C(C)(C)CCC1,inactive,
COC(=O)c1ccccc1O,inactive,
Oc1ccc2ccccc2c1N=Nc1ccccc1,,-18.1% (inactive)
C[C@@H](O)[C@H]1C(=O)N2C(C(=O)O)=C(S[C@@H]3CN[C@H](C(=O)N(C)C)C3)[C@H](C)[C@H]12,inactive,
C=C1CC[C@H](O)CC1=C/C=C1\CCC[C@]2(C)[C@@H]([C@H](C)/C=C/[C@H](C)C(C)C)CC[C@@H]12,inactive,
CCc1ccc(O)cc1,inactive,
COC(=O)c1ccc(C(=O)OC)cc1,inactive,
OCC#CCO,inactive,
CN(C)c1cccc(O)c1,inactive,
COCC(=O)O,inactive,
CC1=CC[C@H]2C[C@@H]1C2(C)C,inactive,
CC(C)(C)C1CCC(O)CC1 (stereo unspecified),inactive,
O=S(=O)(O)c1cc(S(=O)(=O)O)c2c(N=Nc3ccccc3)c(O)ccc2c1,inactive,
CC#C[C@]1(O)CC[C@H]2[C@@H]3CCC4=CC(=O)CCC4=C3[C@@H](c3ccc(N(C)C)cc3)C[C@@]21C,,-26.1% [at 35.3 µM] (inactive)
S=c1nc[nH]c2nc[nH]c12,inactive,
O=C(Cl)c1c(Cl)c(Cl)c(C(=O)Cl)c(Cl)c1Cl,inactive,
Nc1nc2ncc(CNc3ccc(C(=O)N[C@@H](CCC(=O)O)C(=O)O)cc3)nc2c(=O)[nH]1,inactive,
CC1Cc2ccccc2N1NC(=O)c1ccc(Cl)c(S(N)(=O)=O)c1 (stereo unspecified),inactive,
C=C(C)C(=O)OCC(CC)(COC(=O)C(=C)C)COC(=O)C(=C)C,inactive,
CCCCCCCCCCCCOCC1CO1 (stereo unspecified),inactive,
CC(C)n1c(/C=C/[C@@H](O)C[C@@H](O)CC(=O)O)c(-c2ccc(F)cc2)c2ccccc21,inactive,
